Experiment [1] concerns RAW-Dual. Nature of the experiment: NF-kB SEAP reporter activity, fold change vs agonist alone; cytotoxicity flag (confluency mask): not cytotoxic; higher = enhanced NF-kB activity. A digest of the protocol:
(§1)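 Reporter activity is given as fold change relative to agonist-alone wells. To measure it, 50 nL of library stock was pin-tooled onto RAW-Dual macrophages (50,000 cells/well, DMEM, 384-well plates), a PRR agonist followed 1 h later, and cells stayed at 37 °C, 5% CO2. Twenty hours on, supernatant was assayed for IRF (QuantiLuc luminescence) and NF-κB (QuantiBlue, 620 nm absorbance), and wells under 70% of agonist-control IncuCyte confluency in both mask sets were marked cytotoxic.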

For experiment [2], the system named is RAW-Dual. As to the kind of experiment: NF-kB SEAP reporter activity, fold change vs agonist alone; higher = enhanced NF-kB activity. A digest of the protocol:
as §1

The test system of experiment [3] is RAW-Dual. As to the kind of experiment: NF-kB SEAP reporter activity, fold change vs agonist alone; cytotoxicity flag (confluency mask): cytotoxic (confluency <70% of control); higher = enhanced NF-kB activity. The method, boiled down:
as §1

The mark [4] stands for this setting: agonist: ODN 1826 (TLR9) 0.5 ug/mL.
[5] abbreviates: agonist: Pam2CSK4 (TLR2/6) 0.1 ug/mL.
[6] abbreviates: agonist: Pam3CSK4 (TLR2/1) 0.1 ug/mL.
The mark [7] stands for this setting: library stock concentration (final ~1000-fold dilution): 10 mM, cytotoxicity flag (confluency mask): cytotoxic (confluency <70% of control), agonist: MPLA (TLR4) […].
The mark [8] stands for this setting: library stock concentration (final ~1000-fold dilution): 10 mM, cytotoxicity flag (confluency mask): cytotoxic (confluency <70% of control), agonist: Imiquimod (TLR7) […].
[9] abbreviates: library stock concentration (final ~1000-fold dilution): 10 mM, cytotoxicity flag (confluency mask): not cytotoxic, agonist: Imiquimod (TLR7) […].
The mark [10] stands for this setting: library stock concentration (final ~1000-fold dilution): 10 mM, cytotoxicity flag (confluency mask): not cytotoxic, agonist: MPLA (TLR4) […].

In all, about 2,900 compounds were measured (“NF-kB SEAP reporter activity, fold change vs agonist alone”: median about 0.99, highest 2% from about 2.6 on). The sample holds the highest values, similar compounds and a random draw of the others, so the mix is not that of the screen.

With `CN(C)c1ccc(O)c2c1CC1CC3C(N(C)C)C(=O)C(C(N)=O)=C(O)C3(O)C(=O)C1=C2O` (stereo unspecified) (library stock concentration (final ~1000-fold dilution): 5 mM), the “NF-kB SEAP reporter activity” value in experiment [1] (agonist: LPS (TLR4) 0.1 ug/mL) worked out at 1.03; in experiment [1] (setting [4]), 1.15; in experiment [1] (setting [5]), 0.833; in experiment [1] (setting [6]) it was 0.759.
For `CN(C)c1ccc(O)c2c1CC1CC3C(N(C)C)C(=O)C(C(N)=O)=C(O)C3(O)C(=O)C1=C2O` (stereo unspecified), the “NF-kB SEAP reporter activity” value in experiment [2] (library stock concentration (final ~1000-fold dilution): 5 mM, cytotoxicity flag (confluency mask): not cytotoxic, agonist: Imiquimod (TLR7) […]) is 1.25; in experiment [2] (library stock concentration (final ~1000-fold dilution): 5 mM, cytotoxicity flag (confluency mask): not cytotoxic, agonist: MPLA (TLR4) […]) it was 0.933.
`CN(C)CCC=C1c2ccccc2C(C)(C)c2ccccc21.Cl`: in experiment [2] (setting [7]), the “NF-kB SEAP reporter activity” value was found to be 1.4.
Consider `CN(C)CCC=C1c2ccccc2C(C)(C)c2ccccc21.Cl` (library stock concentration (final ~1000-fold dilution): 10 mM), for which the “NF-kB SEAP reporter activity” value in experiment [3] (agonist: LPS (TLR4) 0.1 ug/mL) was 1.45; in experiment [3] (setting [4]) it was 0.727; in experiment [3] (setting [5]) it was 0.53; in experiment [3] (setting [6]), 0.8.
Turning to `O=C(NO)c1cnc(NC2(c3ccccc3)CC2)nc1`, the “NF-kB SEAP reporter activity” value in experiment [2] (setting [8]) amounted to 1.46; in experiment [2] (setting [7]), 2.22.
In the case of `O=C(NO)c1cnc(NC2(c3ccccc3)CC2)nc1` (library stock concentration (final ~1000-fold dilution): 10 mM), the “NF-kB SEAP reporter activity” value in experiment [3] (agonist: LPS (TLR4) 0.1 ug/mL) stood at 2.94; in experiment [3] (setting [4]), 1.6; in experiment [3] (setting [5]), 0.654; in experiment [3] (setting [6]), 1.4.
Turning to `CC(C)NCC(O)COc1ccc(COCCOC(C)C)cc1.O=C(O)/C=C/C(=O)O` (stereo unspecified) (library stock concentration (final ~1000-fold dilution): 10 mM), the “NF-kB SEAP reporter activity” value amounted to 1.05 in experiment [1] (agonist: LPS (TLR4) 0.1 ug/mL), 0.873 in experiment [1] (setting [4]), 0.984 in experiment [1] (setting [5]) and 1.03 in experiment [1] (setting [6]).
As for `CC(C)NCC(O)COc1ccc(COCCOC(C)C)cc1.O=C(O)/C=C/C(=O)O` (stereo unspecified), the “NF-kB SEAP reporter activity” value turned out to be 0.869 in experiment [2] (setting [9]) and 1.02 in experiment [2] (setting [10]).
For `Cc1ccc(-c2c(-c3nn(C)c4ncnc(N5CCC(N6CCCCC6)C5)c34)cnn2C)cc1` (stereo unspecified), in that order: 0.947 and 1.09.
For the molecule `Cc1ccc(-c2c(-c3nn(C)c4ncnc(N5CCC(N6CCCCC6)C5)c34)cnn2C)cc1` (stereo unspecified) (library stock concentration (final ~1000-fold dilution): 10 mM), the “NF-kB SEAP reporter activity” value in experiment [1] (agonist: LPS (TLR4) 0.1 ug/mL) was 1.57; in experiment [1] (setting [4]) it was 0.856; in experiment [1] (setting [5]), 1.21; in experiment [1] (setting [6]) it was 1.16.
As for `Cc1nc(Nc2ncc(C(=O)Nc3c(C)cccc3Cl)s2)cc(N2CCN(CCO)CC2)n1.O`, the “NF-kB SEAP reporter activity” value in experiment [2] (setting [9]) amounted to 0.326; in experiment [2] (setting [10]), 0.715.
`Cc1nc(Nc2ncc(C(=O)Nc3c(C)cccc3Cl)s2)cc(N2CCN(CCO)CC2)n1.O` (library stock concentration (final ~1000-fold dilution): 10 mM): the “NF-kB SEAP reporter activity” value was 1.33 in experiment [1] (agonist: LPS (TLR4) 0.1 ug/mL), 0.661 in experiment [1] (setting [4]), 0.283 in experiment [1] (setting [5]) and 0.215 in experiment [1] (setting [6]).
With `CC1OC(OC2CCC3(C)C(CCC4(C)C3C=CC35OCC6(CCC(C)(C)CC63)C(O)CC45C)C2(C)CO)C(O)C(OC2OC(CO)C(O)C(O)C2O)C1O` (stereo unspecified), in experiment [2] (setting [7]), the “NF-kB SEAP reporter activity” value was 0.319.
In the case of `CC1OC(OC2CCC3(C)C(CCC4(C)C3C=CC35OCC6(CCC(C)(C)CC63)C(O)CC45C)C2(C)CO)C(O)C(OC2OC(CO)C(O)C(O)C2O)C1O` (stereo unspecified) (library stock concentration (final ~1000-fold dilution): 10 mM), the “NF-kB SEAP reporter activity” value stood at 0.221 in experiment [3] (agonist: LPS (TLR4) 0.1 ug/mL), 0.257 in experiment [3] (setting [4]), 0.0991 in experiment [3] (setting [5]) and 0.143 in experiment [3] (setting [6]).
In the case of `Clc1ccc(N/N=C(\c2ccccc2)c2ccccn2)nc1`, the “NF-kB SEAP reporter activity” value worked out at 1.5 in experiment [2] (setting [9]) and 2.77 in experiment [2] (setting [10]).
As for `NC(=O)c1ccccn1`, the “NF-kB SEAP reporter activity” value in experiment [2] (setting [10]) is 1.08.
Regarding `Clc1ccc(N/N=C(\c2ccccc2)c2ccccn2)nc1` (library stock concentration (final ~1000-fold dilution): 10 mM), the “NF-kB SEAP reporter activity” value in experiment [1] (agonist: LPS (TLR4) 0.1 ug/mL) worked out at 4.59; in experiment [1] (setting [4]), 1.18; in experiment [1] (setting [5]), 0.556; in experiment [1] (setting [6]) it was 1.76.
For `NC(=O)c1ccccn1` (library stock concentration (final ~1000-fold dilution): 10 mM), in that order: 1.07, 0.942, 1.06 and 0.836.
`C=C1CC23CCC4C(C)(C(=O)O)CCCC4(C)C2CCC1C3` (stereo unspecified): the “NF-kB SEAP reporter activity” value in experiment [2] (setting [9]) amounted to 0.739; in experiment [2] (setting [10]) it was 0.753.
As for `C=C1CC23CCC4C(C)(C(=O)O)CCCC4(C)C2CCC1C3` (stereo unspecified) (library stock concentration (final ~1000-fold dilution): 10 mM), the “NF-kB SEAP reporter activity” value in experiment [1] (agonist: LPS (TLR4) 0.1 ug/mL) turned out to be 0.821; in experiment [1] (setting [4]) it was 0.749; in experiment [1] (setting [5]), 0.65; in experiment [1] (setting [6]) it was 0.646.
Take `COc1ccc(CCCOC(Cn2ccnc2)c2ccc(OC)cc2)cc1.Cl` (stereo unspecified): the results for the “NF-kB SEAP reporter activity” value in experiment [2] (setting [9]) and in experiment [2] (setting [10]) were 0.901 and 1.28, respectively.
Regarding `COc1ccc(CCCOC(Cn2ccnc2)c2ccc(OC)cc2)cc1.Cl` (stereo unspecified) (library stock concentration (final ~1000-fold dilution): 10 mM), the “NF-kB SEAP reporter activity” value in experiment [1] (agonist: LPS (TLR4) 0.1 ug/mL) was found to be 0.82; in experiment [1] (setting [4]) it was 0.588; in experiment [1] (setting [5]), 0.572; in experiment [1] (setting [6]) it was 0.84.
On the same counts, the results for `Cl.Cn1cc(C(=O)Nc2ccc3c(c2)OCCO3)c2ccccc2c1=O` (library stock concentration (final ~1000-fold dilution): 10 mM) are 2.21, 1.48, 1.09 and 1.29.
As for `Cl.Cn1cc(C(=O)Nc2ccc3c(c2)OCCO3)c2ccccc2c1=O`, the “NF-kB SEAP reporter activity” value in experiment [2] (setting [9]) was found to be 1.2; in experiment [2] (setting [10]), 1.41.
On to `CC(C)(C)CC1NC(C(=O)NC2CCC(O)CC2)C(c2cccc(Cl)c2F)C12C(=O)Nc1cc(Cl)ccc12` (stereo unspecified), for which the “NF-kB SEAP reporter activity” value in experiment [2] (setting [8]) is 1.55; in experiment [2] (setting [7]) it was 2.25.
Take `COc1cc(C(=O)O)ccc1NC(=O)C1NC(CC(C)(C)C)C(C#N)(c2ccc(Cl)cc2F)C1c1cccc(Cl)c1F` (stereo unspecified) (library stock concentration (final ~1000-fold dilution): 10 mM): the “NF-kB SEAP reporter activity” value in experiment [1] (agonist: LPS (TLR4) 0.1 ug/mL) turned out to be 0.272; in experiment [1] (setting [4]), 0.436; in experiment [1] (setting [5]), 0.145; in experiment [1] (setting [6]) it was 0.285.
Take `CC(C)(C)CC1NC(C(=O)NC2CCC(O)CC2)C(c2cccc(Cl)c2F)C12C(=O)Nc1cc(Cl)ccc12` (stereo unspecified) (library stock concentration (final ~1000-fold dilution): 10 mM): the “NF-kB SEAP reporter activity” value came to 3.05 in experiment [3] (agonist: LPS (TLR4) 0.1 ug/mL), 2.82 in experiment [3] (setting [4]), 0.884 in experiment [3] (setting [5]) and 1.21 in experiment [3] (setting [6]).
As for `COc1cc(C(=O)O)ccc1NC(=O)C1NC(CC(C)(C)C)C(C#N)(c2ccc(Cl)cc2F)C1c1cccc(Cl)c1F` (stereo unspecified), the “NF-kB SEAP reporter activity” value in experiment [2] (setting [9]) was found to be 0.74; in experiment [2] (setting [10]), 0.697.

Source of the values: the supplement of paper PMC10037445.
